# According to the supplement of paper PMC11732987, “Enantioselective OTUD7B fragment discovery through chemoproteomics screening and high-throughput optimisation” (Communications Chemistry, 2025):
# A number with no mark means an inactive call.
# Legend:
# Assay in all cases: log2 ratio of Biotin-Ahx-Ub-VS probe labelling (fragment/DMSO); higher = less target engagement (more negative = stronger competition), active = hit call of the paper (q ≤ 0.05, log2 ratio ≤ -1)
# Details in all cases: compound concentration: 200 uM; treatment time: 3 h
# ALG13 = target: T1, ALG13 (UniProt Q9NP73)
# T1 sequence (whole entry): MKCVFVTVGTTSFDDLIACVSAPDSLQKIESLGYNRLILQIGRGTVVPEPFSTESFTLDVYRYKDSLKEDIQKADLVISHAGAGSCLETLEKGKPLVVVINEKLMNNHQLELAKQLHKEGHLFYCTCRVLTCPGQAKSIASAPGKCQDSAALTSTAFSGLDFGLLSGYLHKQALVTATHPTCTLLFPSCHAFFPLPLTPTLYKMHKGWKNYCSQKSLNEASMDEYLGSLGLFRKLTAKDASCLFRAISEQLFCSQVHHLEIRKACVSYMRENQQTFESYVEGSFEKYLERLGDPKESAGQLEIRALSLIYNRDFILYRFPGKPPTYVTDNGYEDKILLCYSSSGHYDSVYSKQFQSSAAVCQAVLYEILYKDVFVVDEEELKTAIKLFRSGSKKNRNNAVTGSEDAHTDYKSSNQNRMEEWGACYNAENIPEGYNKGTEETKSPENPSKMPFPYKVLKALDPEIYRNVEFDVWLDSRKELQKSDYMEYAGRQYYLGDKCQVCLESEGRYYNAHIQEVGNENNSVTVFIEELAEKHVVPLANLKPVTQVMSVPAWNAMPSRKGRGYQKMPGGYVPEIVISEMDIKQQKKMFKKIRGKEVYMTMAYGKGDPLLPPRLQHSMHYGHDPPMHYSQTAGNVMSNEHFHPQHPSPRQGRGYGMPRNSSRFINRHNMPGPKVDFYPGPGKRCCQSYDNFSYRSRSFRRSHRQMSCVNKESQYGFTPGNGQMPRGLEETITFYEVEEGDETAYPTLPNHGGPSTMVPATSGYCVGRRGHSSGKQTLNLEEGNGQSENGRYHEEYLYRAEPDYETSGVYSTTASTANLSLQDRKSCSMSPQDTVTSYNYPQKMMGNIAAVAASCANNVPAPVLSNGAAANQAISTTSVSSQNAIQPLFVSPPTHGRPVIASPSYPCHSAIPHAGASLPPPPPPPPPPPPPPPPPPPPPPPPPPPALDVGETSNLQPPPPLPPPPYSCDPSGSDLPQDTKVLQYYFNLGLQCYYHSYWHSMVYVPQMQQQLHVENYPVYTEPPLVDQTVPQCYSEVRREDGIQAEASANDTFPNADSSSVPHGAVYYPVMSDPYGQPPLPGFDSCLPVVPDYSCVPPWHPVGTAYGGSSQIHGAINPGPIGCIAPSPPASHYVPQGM
# Summary of the method: (§1)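 Labelling with Biotin-Ahx-Ub-VS (0.5 µM final, 1 h) followed a 3 h triplicate treatment of HEK293T lysate (495 µg per sample, Tris/CHAPS/IGEPAL buffer with protease inhibitors) with fragment at 200 µM or vehicle. Labelled DUBs were NeutrAvidin-enriched, digested with LysC and trypsin, and run by diaPASEF LC-MS/MS. The values, average log2 fragment/vehicle ratios by unpaired t-test, come from global-median-normalised Spectronaut label-free quantities. Proteins with ≥2 unique peptides were used.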
# ATXN3 = ATXN3 (UniProt P54252)
# Summary of the method: as §1
# BAP1 = target: T2, BAP1 (UniProt Q92560)
# T2 sequence (whole entry): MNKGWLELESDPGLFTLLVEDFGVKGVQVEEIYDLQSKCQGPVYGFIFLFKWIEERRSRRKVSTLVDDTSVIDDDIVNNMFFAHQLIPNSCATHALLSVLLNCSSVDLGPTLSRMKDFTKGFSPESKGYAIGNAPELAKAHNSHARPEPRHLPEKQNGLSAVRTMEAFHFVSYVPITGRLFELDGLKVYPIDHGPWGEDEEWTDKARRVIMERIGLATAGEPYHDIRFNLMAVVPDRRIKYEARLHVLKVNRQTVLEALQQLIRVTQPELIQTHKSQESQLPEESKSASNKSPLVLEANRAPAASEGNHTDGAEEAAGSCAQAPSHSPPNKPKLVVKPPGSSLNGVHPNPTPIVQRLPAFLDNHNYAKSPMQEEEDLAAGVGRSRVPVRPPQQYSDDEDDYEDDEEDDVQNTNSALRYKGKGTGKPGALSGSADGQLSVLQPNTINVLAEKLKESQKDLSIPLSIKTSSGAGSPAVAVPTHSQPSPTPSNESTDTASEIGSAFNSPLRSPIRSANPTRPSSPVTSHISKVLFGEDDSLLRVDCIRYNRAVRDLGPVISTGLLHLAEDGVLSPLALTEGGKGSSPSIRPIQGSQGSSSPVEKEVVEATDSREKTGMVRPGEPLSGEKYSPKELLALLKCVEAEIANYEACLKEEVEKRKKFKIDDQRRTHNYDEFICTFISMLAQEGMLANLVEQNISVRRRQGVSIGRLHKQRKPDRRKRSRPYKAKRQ
# Summary of the method: as §1
# EIF3F = EIF3F (UniProt O00303)
# Summary of the method: as §1
# EIF3H = EIF3H (UniProt O15372)
# Summary of the method: as §1
# FAM105A = target: T3, FAM105A (UniProt Q9NUU6)
# T3 sequence (whole entry): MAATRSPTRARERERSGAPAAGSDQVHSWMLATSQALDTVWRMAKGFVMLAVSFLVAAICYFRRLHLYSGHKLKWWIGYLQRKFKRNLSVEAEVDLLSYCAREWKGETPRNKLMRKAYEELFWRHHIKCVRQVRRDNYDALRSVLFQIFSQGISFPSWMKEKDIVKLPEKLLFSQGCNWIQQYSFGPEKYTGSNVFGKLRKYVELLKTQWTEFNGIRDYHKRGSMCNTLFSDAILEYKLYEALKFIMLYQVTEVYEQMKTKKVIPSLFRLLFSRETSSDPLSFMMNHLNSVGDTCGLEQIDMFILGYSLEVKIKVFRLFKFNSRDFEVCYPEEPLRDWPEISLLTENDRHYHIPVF
# Summary of the method: as §1
# OTUB1 = OTUB1 (UniProt Q96FW1)
# Summary of the method: as §1
# OTUD4 = target: T4, OTUD4 (UniProt Q01804)
# T4 sequence (whole entry): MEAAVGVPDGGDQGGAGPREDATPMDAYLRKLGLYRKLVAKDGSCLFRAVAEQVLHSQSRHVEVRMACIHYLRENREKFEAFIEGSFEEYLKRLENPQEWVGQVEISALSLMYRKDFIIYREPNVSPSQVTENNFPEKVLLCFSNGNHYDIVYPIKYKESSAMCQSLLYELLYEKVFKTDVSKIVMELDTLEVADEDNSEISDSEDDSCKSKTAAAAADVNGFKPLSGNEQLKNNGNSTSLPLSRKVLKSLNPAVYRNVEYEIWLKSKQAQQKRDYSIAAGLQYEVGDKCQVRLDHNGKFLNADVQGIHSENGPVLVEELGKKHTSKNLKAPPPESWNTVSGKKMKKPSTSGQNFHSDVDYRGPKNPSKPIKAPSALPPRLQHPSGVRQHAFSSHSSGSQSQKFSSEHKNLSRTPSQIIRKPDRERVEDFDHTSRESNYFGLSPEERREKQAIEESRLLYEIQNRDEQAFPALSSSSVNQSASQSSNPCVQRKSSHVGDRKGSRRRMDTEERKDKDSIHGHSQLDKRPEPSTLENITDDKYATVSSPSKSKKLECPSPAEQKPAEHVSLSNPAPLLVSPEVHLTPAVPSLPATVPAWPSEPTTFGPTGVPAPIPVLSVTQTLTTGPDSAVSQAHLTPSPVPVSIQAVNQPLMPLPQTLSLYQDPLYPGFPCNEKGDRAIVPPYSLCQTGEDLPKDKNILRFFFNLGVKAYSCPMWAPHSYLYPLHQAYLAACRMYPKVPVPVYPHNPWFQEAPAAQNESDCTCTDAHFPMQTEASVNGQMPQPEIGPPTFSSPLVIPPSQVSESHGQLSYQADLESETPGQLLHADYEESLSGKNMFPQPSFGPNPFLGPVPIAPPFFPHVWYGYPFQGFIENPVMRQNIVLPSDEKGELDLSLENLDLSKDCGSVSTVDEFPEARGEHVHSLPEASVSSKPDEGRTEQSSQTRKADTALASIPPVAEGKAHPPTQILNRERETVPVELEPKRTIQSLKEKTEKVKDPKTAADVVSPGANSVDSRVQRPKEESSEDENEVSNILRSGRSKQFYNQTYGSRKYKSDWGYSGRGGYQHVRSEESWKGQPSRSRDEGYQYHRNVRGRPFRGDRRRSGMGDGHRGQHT
# Summary of the method: as §1
# OTUD5 = target: T5, OTUD5 (UniProt Q96G74)
# T5 sequence (whole entry): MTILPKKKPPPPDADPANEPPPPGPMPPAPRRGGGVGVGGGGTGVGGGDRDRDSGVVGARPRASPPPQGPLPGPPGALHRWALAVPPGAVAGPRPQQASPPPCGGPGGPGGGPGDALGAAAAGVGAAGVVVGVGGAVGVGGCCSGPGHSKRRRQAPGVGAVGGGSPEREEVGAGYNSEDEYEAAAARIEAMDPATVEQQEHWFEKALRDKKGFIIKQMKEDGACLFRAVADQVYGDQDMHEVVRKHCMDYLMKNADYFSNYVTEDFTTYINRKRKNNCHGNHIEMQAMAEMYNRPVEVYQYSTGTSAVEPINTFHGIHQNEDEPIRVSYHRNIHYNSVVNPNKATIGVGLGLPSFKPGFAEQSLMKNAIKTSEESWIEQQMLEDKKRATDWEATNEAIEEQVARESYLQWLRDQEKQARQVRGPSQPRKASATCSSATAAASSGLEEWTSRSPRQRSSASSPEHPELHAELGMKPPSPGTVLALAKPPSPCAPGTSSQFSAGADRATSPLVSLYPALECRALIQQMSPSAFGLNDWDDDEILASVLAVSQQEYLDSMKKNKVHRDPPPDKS
# Summary of the method: as §1
# EIF3H, sequence (O15372 whole entry): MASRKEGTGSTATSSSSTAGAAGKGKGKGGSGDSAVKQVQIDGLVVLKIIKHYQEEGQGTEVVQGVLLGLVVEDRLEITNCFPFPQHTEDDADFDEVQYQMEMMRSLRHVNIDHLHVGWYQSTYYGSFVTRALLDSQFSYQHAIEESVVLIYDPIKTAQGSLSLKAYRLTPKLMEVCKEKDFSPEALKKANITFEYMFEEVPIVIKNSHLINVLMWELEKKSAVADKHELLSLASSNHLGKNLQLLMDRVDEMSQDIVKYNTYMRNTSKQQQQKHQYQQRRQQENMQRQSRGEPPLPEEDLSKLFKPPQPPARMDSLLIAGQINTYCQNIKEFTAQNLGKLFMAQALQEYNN
# ATXN3, sequence (P54252 whole entry): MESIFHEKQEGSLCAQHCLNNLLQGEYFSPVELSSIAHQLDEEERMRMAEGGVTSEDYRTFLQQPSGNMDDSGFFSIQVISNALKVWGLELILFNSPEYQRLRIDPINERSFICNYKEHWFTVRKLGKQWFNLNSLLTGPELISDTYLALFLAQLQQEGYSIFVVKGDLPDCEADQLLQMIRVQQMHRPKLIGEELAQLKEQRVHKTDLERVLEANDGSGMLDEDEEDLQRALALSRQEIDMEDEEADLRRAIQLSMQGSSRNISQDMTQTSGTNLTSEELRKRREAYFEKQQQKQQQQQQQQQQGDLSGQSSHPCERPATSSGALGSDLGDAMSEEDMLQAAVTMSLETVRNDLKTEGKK
# OTUB1, sequence (Q96FW1 whole entry): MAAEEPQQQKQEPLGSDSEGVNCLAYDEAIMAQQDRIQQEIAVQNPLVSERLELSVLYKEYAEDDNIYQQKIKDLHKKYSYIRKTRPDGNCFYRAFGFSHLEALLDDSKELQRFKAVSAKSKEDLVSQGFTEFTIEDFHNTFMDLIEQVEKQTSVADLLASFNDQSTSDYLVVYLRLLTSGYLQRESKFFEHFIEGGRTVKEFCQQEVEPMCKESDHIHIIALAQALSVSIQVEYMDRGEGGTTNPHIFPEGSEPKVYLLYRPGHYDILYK
# EIF3F, sequence (O00303 whole entry): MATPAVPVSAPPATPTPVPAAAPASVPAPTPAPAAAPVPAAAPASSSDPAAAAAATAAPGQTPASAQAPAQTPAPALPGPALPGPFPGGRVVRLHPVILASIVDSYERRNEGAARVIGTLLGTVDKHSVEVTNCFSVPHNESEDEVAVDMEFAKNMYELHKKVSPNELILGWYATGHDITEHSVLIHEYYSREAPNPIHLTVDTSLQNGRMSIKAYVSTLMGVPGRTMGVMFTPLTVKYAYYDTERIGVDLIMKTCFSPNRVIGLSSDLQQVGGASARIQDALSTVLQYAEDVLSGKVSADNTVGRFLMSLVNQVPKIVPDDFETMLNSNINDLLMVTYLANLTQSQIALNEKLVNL
smiles,measurement,setting,value
O=C(CCl)NCC1(c2ccccc2)CC1,log2 ratio of Biotin-Ahx-Ub-VS probe labelling,ALG13,-1.4 (active)
same,log2 ratio of Biotin-Ahx-Ub-VS probe labelling,ATXN3,0.0359
same,log2 ratio of Biotin-Ahx-Ub-VS probe labelling,BAP1,-1.15 (active)
same,log2 ratio of Biotin-Ahx-Ub-VS probe labelling,EIF3F,-0.053
same,log2 ratio of Biotin-Ahx-Ub-VS probe labelling,EIF3H,0.176
same,log2 ratio of Biotin-Ahx-Ub-VS probe labelling,FAM105A,-0.0439
same,log2 ratio of Biotin-Ahx-Ub-VS probe labelling,OTUB1,0.0757
same,log2 ratio of Biotin-Ahx-Ub-VS probe labelling,OTUD4,-0.368
same,log2 ratio of Biotin-Ahx-Ub-VS probe labelling,OTUD5,-0.335
